Compounds without any hit were thinned out: in the full panel of roughly 79,000, 15% have a hit. A number with no mark means an inactive call. Active and inactive are the calls of the source. No stated cut-off is given here; in the data, active means growth inhibition above about 70%; inactive means the rest. Where a SMILES comes first, the peptide text is derived from it. [ ]: non-standard residue; d: D form. The star is where a group is joined. Cbz = O=C(OCc1ccccc1)*; Nva = CCC[CH](N)C(=O)O
How the values were obtained:
[1] = NCI Yeast Anticancer Drug Screen. Data for the rad50 strain (AID 155);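 further: 0% = growth of vehicle-only cultures of the same strain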; conditions: S. cerevisiae rad50 strain growth inhibition; at 50.0 µM; hits give high values
Summary of the method: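 Readout: growth inhibition relative to vehicle-treated cultures. Compound exposure was carried out in a genetically defined yeast strain deficient in DNA damage repair.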

[2] = NCI Yeast Anticancer Drug Screen. Data for the mec2-1 strain (AID 157); conditions: S. cerevisiae mec2-1 strain, at 50.0 µM, hits give high values
Summary of the method: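 Cells of the genetically defined mec2-1 yeast strain are incubated with test compound. Inhibition of growth is calculated against vehicle-treated controls.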

[3] = NCI Yeast Anticancer Drug Screen. Data for the sgs1 mgt1 strain (AID 161);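 further: 0% = growth of cultures given vehicle only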; conditions: S. cerevisiae sgs1 mgt1 strain, at 50.0 µM, hits give high values
Summary of the method: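 Genetically altered yeast, compound exposure, growth inhibition relative to vehicle.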

[4] = NCI Yeast Anticancer Drug Screen. Data for the cln2 rad14 strain (AID 165);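 further: 0% = growth equal to vehicle treated cultures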; conditions: S. cerevisiae cln2 rad14 strain, at 50.0 µM, hits give high values
Summary of the method: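 The screen exposed genetically defined yeast (cln2 rad14) to test compounds and scored growth inhibition relative to vehicle-treated controls.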

[5] = NCI Yeast Anticancer Drug Screen. Data for the bub3 strain (AID 167); conditions: S. cerevisiae bub3 mutant strain, at 50.0 µM, hits give high values
Summary of the method: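 Readout: yeast growth inhibition, expressed relative to vehicle-only wells. The test organism is a mutant strain from a panel with lesions in DNA repair or checkpoint genes.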

[6] = NCI Yeast Anticancer Drug Screen. Data for the mlh1 rad18 strain (AID 175); conditions: S. cerevisiae mlh1 rad18 strain growth inhibition; at 50.0 µM; hits give high values
Summary of the method: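 Compound-treated yeast growth, normalised to vehicle controls. Strain bears defined DNA repair mutations.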

SMILES | growth inhibition [1] | growth inhibition [2] | growth inhibition [3] | growth inhibition [4] | growth inhibition [5] | growth inhibition [6]
Clc1ccccc1CSc1cnnc(Cl)c1SCc1ccccc1Cl | 28.6% | 12.2% | 31.6% | 39.6% | 5.2% | 21.9%
CC(C)C(CCN1CCCC1(C)C)(C(N)=O)c1ccccc1 (stereo unspecified) | -4.85% | -12.6% | -4.2% | -34% | 9.6% | 7.75%
CCOC(=O)C(Cc1cn(S(=O)(=O)c2ccc(C)cc2)cn1)P(=O)(OCC)OCC (stereo unspecified) | -34.5% | -4.45% | -13.4% | 14.2% | -16.7% | -14.3%
COC(=O)c1c(C(=O)Nc2ccccc2)c(-c2ccccc2)n(NC(N)=O)c1C | 8.35% | 3.25% | 4.2% | -17.4% | -1.75% | 17%
COc1cc2cccc(N=Cc3ccccc3Cl)c2cc1OC | -8.7% | -7.4% | -11.3% | 27.9% | 8.55% | -3.8%
N#CC(C#N)=C1CCNCC1 | -12.8% | -5.5% | -6.3% | -8.35% | 3.65% | 0.9%
C=CCCCCCCCCC1OCC(CC)C(CCC)O1 (stereo unspecified) | 5.65% | 10.1% | -2.8% | 47.5% | 26.5% | 39.3%
OCC1OC(O)C(N=Cc2ccc3c(c2)OCO3)C(O)C1O (stereo unspecified) | 13.7% | -14.6% | -14.2% | 1.45% | -20.6% | -19.9%
CSC(=S)/C(=C/Nc1ccccn1)c1ccccc1 | 39.5% | 14.5% | -8.6% | 15.2% | 37.8% | 14.9%
CCCN(CCC)CCCCCCCCN | 29.1% | -13.2% | -3.2% | 12.8% | -7.9% | 16.2%
CC1=CC2CC(C)C1(C)CCc1ccoc12 (stereo unspecified) | 2.8% | -11.7% | -2.8% | 6.75% | 9.85% | 4.7%
CCCC1OC(c2ccccc2)OCC1CC (stereo unspecified) | 6.45% | 20.2% | -12.7% | -36.9% | 15.8% | 9.05%
NC(=O)NC(=O)CC1NC(=O)NC1=O (stereo unspecified) | 9.25% | 12% | 18.1% | 12.1% | -4.1% | -16.4%
Cc1c2c(cc3c1[nH]c1ccccc13)C(=O)c1ccccc1C2=O | 75.5% (active) | 68.5% | 75.8% (active) | 75.3% (active) | 68.1% | 83.3% (active)
O=C1c2cccnc2-c2nccc3c2c1nc1ccccc13 | 90.3% (active) | 92.8% (active) | 91% (active) | 91.4% (active) | 91.5% (active) | 90.7% (active)
CC(O)CNC(=O)C(C)O (stereo unspecified) | 11.8% | -27.6% | -25.8% | -5.45% | 8.25% | 7.6%
CCNC1(C(N)=O)CCN(Cc2ccccc2)CC1 | -14.6% | -55.8% | -31.1% | 5.1% | -30.4% | -22.7%
O=C(O)c1ccc([N+](=O)[O-])cc1N(c1ccccc1)c1ccccc1 | 27.6% | 29.9% | 40.1% | 22.2% | 29.3% | 54%
O=c1[nH]cnc2nc(N3CCN(c4ccccc4)CC3)sc12 | 18.8% | 11.4% | 19.8% | -40.7% | 4.9% | 23.4%
COC1OC(COS(C)(=O)=O)C(OS(C)(=O)=O)C(OC(=O)c2ccccc2)C1OS(C)(=O)=O (stereo unspecified) | -6.25% | 8% | -9.6% | 1.15% | -0.85% | 20.6%
CCOC(=O)c1cc(C=O)nc2c(Cl)cc(Cl)cc12 | 18.7% | 6.25% | 22.4% | 5.9% | 3.8% | 17.6%

SMILES | growth inhibition [1] | growth inhibition [2] | growth inhibition [3] | growth inhibition [4] | growth inhibition [5] | growth inhibition [6]
Cc1cccc(-n2c(-c3ccccc3)cs/c2=N\N=C2/CSC(=O)N2Cc2ccccc2)c1 | -2.95% | -21.9% | 22.8% | -41.8% | 2.45% | -27.8%
COc1ccc2[nH]c3c4c(c5cc(C(C)(C)C)ccc5c3c2c1)C(=O)N(c1ccccc1)C4=O | -12.8% | -13.3% | 3.1% | 16.7% | -14.2% | -8.7%
CC(=O)c1ccccc1NCC(=O)Nn1cnc2ccc(S(=O)(=O)Nc3ccccc3C(C)=O)cc2c1=O | 7.25% | -21.3% | 12.9% | 18.6% | 11.5% | 7.6%
CCCCCCCC(=O)NCCCC(C)Nc1cc(OC)cc2cccnc12 (stereo unspecified) | 39.7% | 47% | 19.4% | 14.9% | 22% | 28.1%
Clc1ccc(-c2nnc3n2NC(c2ccccc2)S3)c(Cl)c1 (stereo unspecified) | 2.7% | -26% | -13.8% | 10.8% | -18.9% | -27.6%
O=c1/c(=c2\c(=O)c3cccc4cccc2c43)c2cccc3cccc1c32 | -10.2% | 24.9% | -0.4% | -34% | -9.05% | -18.1%
O=C1OC(=C(Cl)Cl)C2C3c4ccccc4C(c4ccccc43)C12 (stereo unspecified) | 21.9% | 21.6% | -1.5% | 8.75% | 2.7% | 18.2%
C[C@]12C=CC(=O)C=C1[C@@H](F)C[C@H]1[C@@H]3CC[C@](O)(C(=O)CO)[C@@]3(C)C[C@H](O)[C@@]12F | -11.9% | -26.4% | 4.8% | 66.8% | 2.85% | -9.9%
CCCCCCn1c(=O)c(N(C)C)c(C)n(C)c1=O | -36.1% | -3.5% | -9.05% | 46% | 17.7% | -23.4%
CNC(CCCC1CCCCC1)C(=O)O (stereo unspecified) | -2.85% | 5.7% | -0.15% | 11.4% | 12.8% | -7.35%
O=C(/C=C/c1c[nH]c2ccccc12)c1ccccc1[N+](=O)[O-] | 5.45% | 9.75% | 7.55% | -7.7% | 7.6% | -7%
O=[N+]([O-])c1ccc(/C(=N/Nc2ccccc2)c2ccc(Cl)cc2)cc1 | 13.2% | 2.1% | 1.65% | -14.1% | 9.8% | 4.1%
CC(=O)C1C(=O)C(=O)N(Cc2ccccc2)C1=O (stereo unspecified) | -20.4% | -13.8% | -27.4% | -19.3% | -7.4% | -19.6%
CCCC(C)NC(=O)c1ccc(Cl)c(Cl)c1 (stereo unspecified) | 0.25% | 4.9% | 13.1% | 8.3% | 9.15% | 24.6%
Cc1ncc([N+](=O)[O-])n1CCN(C)CCCCn1ccnc1[N+](=O)[O-] | -0.3% | -1.2% | -5% | -3.75% | 7.7% | -57.9%
COC(=O)C1CC(c2ccc(Cl)cc2)=NO1 (stereo unspecified) | 36.4% | 8.25% | 8.5% | 5.3% | 1.5% | 47.1%
CN(C)c1ccc(C(=O)c2ccc([N+](=O)[O-])cc2)cc1 | -1.6% | -10% | 0.5% | 6.3% | -4.95% | -8.25%
O=C(O)CC(SSCc1ccccc1)C(=O)O (stereo unspecified) | 5.1% | 16.6% | -4.15% | -12.2% | 12.7% | 20.8%
CCCC(NC(=O)OCc1ccccc1)C(=O)NC(CCSC)C(=O)O (stereo unspecified) (Cbz-[Nva]-Met-OH; configuration not given here) | -54.6% | -1.6% | -4.65% | 11.5% | -0.85% | -5.95%
O=C(O)C1(C(=O)O)CCN(S(=O)(=O)c2ccccc2)CC1 | -4% | -10.9% | -39% | -5.2% | -9.85% | -7%
